# Assay results taken from PubChem BioAssay AID1347426 (Functional Genomics Laboratory (NCATS/FGL), 2020).
# The campaign covered roughly 31,000 sequences. About 1,400 (4.5%) were called active. Only a selection was taken, and actives are over-represented in it overall. A number with no mark means an inactive call.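 How the source made its calls: active means median seed-adjusted z-score above 1 or below -1; inactive means the rest.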
# Test: Novel Modifiers of Survival Motor Neuron (SMN) Protein: Gene Identification via Genome-wide siRNA Screen;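 further: luminescence tracks full-length SMN protein made from the SMN2 reporter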
# Conditions: HEK293T SMN2-luciferase reporter, siRNA knockdown, 72 h; actives lie on both sides
# Method in brief: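 HEK293T cells stably expressing an SMN2 splicing/cDNA-luciferase reporter were reverse-transfected with a druggable-genome siRNA library and read by luminescence at 72 hours; hits defined by MAD score above 1.0 or below -1.0.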
row,Sequence,median seed-adjusted z-score
1,GGAUUUCUCAUGGAAGUUUTT against CUTC,-0.377
2,UGGUGACUCUCAUUUCGCATT against BCAP31,0.277
3,GGACUAUGUCUGCCUAUGATT against SCN7A,0
4,GCUGUGCUAUGGGAGUUAATT against ADH1A,0.624
5,CCAUCACCGUUGAUGACAATT against JAK1,0.0199
6,CGGUCAAUGUUCUAAAGAUTT against CACNG5,-0.41
7,AAGAAGAAGUGGACACUGATT against FGFRL1,-0.111
8,GGGAGGUAGUAAUCCUACATT against PPP1R12B,0.416
9,GGUGUCACCCUGUGAAUUUTT against MAP1S,0.0941
10,GCCUUUCAGUCAUCGCGCATT against PLXND1,-0.064
11,GGACAAGGGAUUAAUAGUATT against ARID1A,-1.14 (active)
12,CUACUUUCGAGACUACUUUTT against DGAT2,0.195
13,GGCUUUUUGCUACAGAUGATT against OSGEP,0.0178
14,CGGUUGAACUUCGAAAUAUTT against NF1,-0.36
15,GGUUCAUACAGACUCUUAUTT against PJA2,0
16,GGACAGAGGGCAACUAUAATT against KCNV2,-1.13 (active)
17,GGAUCACGAUGAAGACAAATT against CTSL3,1.07 (active)
18,GACAGAAGAUCAAUAUGAATT against ETS2,0.636
19,GGCCCAUAUUCAUCUGCUATT against STYX,0.694
20,CCAUCUACCAGCUAAUCAATT against PIK3C2G,0.0251
21,CCUUCUAAUUCGCAAGGUATT against REL,-0.358
22,GCACUGUCACUAAGCAGAATT against CHEK2,0.585

row,Sequence,median seed-adjusted z-score
1,GAUACACUUUGUCACCAAATT against FLT3LG,-0.166
2,GGAAAUCGUUCAGUAAGAATT against ZNF175,-0.0194
3,GCAUCACCAUCCUUCCGCATT against BACE1,-0.537
4,CUGGAAGUGUUAUUCCUAATT against FOXD4L1,0.271
5,GCCUCUUAAUUUACCAGAATT against OGN,0.0889
6,GCUGGGUAGUUUGACUGAATT against TRIM61,0.0116
7,AAAAGACCGUCAACCCUUATT against A2BP1,1.17 (active)
8,UGACCCAGAUUAUCGCCGATT against POLR2I,-3.27 (active)
9,CUAUAUGAAUCACUAUACATT against ZNF181,-0.154
10,GGAAAAACCUUCUACCUGATT against ZNF12,-0.144
11,CCAGUUUCAUUAUACAUCATT against ZNF211,-0.173
12,GGAGAACCAUAGAAAACCATT against RIPK3,0.123
13,GGUGGUACAAGAGAACGAATT against JARID2,0.115
14,GAGUGAGACUGGGACAAGATT against TAPBP,-0.786
15,GUGUGGUCAUUCAACUUGATT against ZNF324B,0.176
16,GCCUUUGCAGGUAUCAGAATT against LYPLA1,0
17,GUGCUACAAUUGUACAGUATT against CREM,-2.37 (active)
18,GGCCUAUGCUAAUCAUUCUTT against FANCA,0.418
19,CGAGCCACCGAGAAGAUAATT against ATAD3A,-0.283
20,AGGAGAUCGUCGACCUGGUTT against TUBA3C,-0.0806
21,GCGUGUUCGUGCACGUCUATT against MOBKL2A,0.268
22,CCUUCCCUCUACACCAUCATT against COPZ2,-1.23 (active)

row,Sequence,median seed-adjusted z-score
1,CAAUUACGAAUAGAAUUGATT against WEE1,-4.05 (active)
2,GAACUAAACUUGUUAAUGATT against TRIM36,-0.262
3,GCUACACUCAACUACCUGATT against ADCY5,-0.123
4,AGAAUGCACCAAACAAACATT against DOLPP1,0.00977
5,GGGACUGGGAUUUACGUUATT against MTMR11,-0.0244
6,CGAGAGCUCCAGAUCAUGATT against GSK3B,-0.952
7,GGAAACGACCUGUCAAAGATT against PHAX,-0.0716
8,GGGUCAUUCUAUGGGCAAATT against OGFOD2,0.493
9,CCCUUACCUUAAUCGACGATT against CRB1,0
10,GGCCGUUACUGAUUGAGCUTT against CAPN7,0.125
11,GUAUCUCAACAUCAAACUATT against LSM2,-1.48 (active)
12,CAGAUGCGGUUUAAACAGATT against TBC1D9B,-0.906
13,CAGAGGAACUGACACCAUUTT against ETFA,-0.0619
14,GCUAUACGGUUGACAACGATT against ISLR,0.00807
15,GGAAAACUGCGGCUGCAAATT against AP1S1,-1.04 (active)
16,GCAUUUCACCAUUCAAACATT against PCSK9,0.146
17,GAACCAAAUUGUACGAGAATT against IRX3,-0.285
18,GACCCGCGAUUAAACCUCATT against CHST1,0.181
19,CCAUUUGAGGUGAACCGUATT against RFWD3,0.554
20,AGCUACCGAUGGAAGAGGATT against CLK3,-1.11 (active)
21,CGACUCCGGAGGAUUGAAATT against GSX2,-0.621
22,GAGCGAAGAUGUCCGAAAATT against MIPEP,-0.169

row,Sequence,median seed-adjusted z-score
1,GCAUAGAUGUGGAUAGCUUTT against CFTR,-1.23 (active)
2,CAACUUCUAUAGUCGAAUATT against TXNDC3,-0.649
3,CGUCAUCACCCUCAACUAUTT against NLGN3,-0.0279
4,ACACCUACAUGAUGACGCATT against EVX2,0.181
5,GAGACUCUGUGGACGUAAATT against ZNF101,0.336
6,GCAGUGAUCAUAAUUCUCATT against SLC7A1,0.445
7,GGGUCUUCAUGAUUGGUGUTT against SLC44A5,0.179
8,CAGAAGUUCUCAGACCUAATT against ZNF721,0.404
9,CCAUGUUAGAAGCCCGGAATT against ZNF385D,-0.338
10,ACAUUGAACGUCCCACGUATT against TUBA3E,-0.35
11,GGAAACUCGUGGACUAUGATT against BIN2,0.205
12,GGUGCUACGUUAGACCAGUTT against SNRPA1,-2.71 (active)
13,GCUUUGCUCUGUACCCUGATT against CTSK,0.0972
14,GGCUUGGAUCAAUCUAAGATT against HNRNPL,1.04 (active)
15,GCACGAAAAUCCCGACAUATT against DDX54,0
16,GGAGAGACUUUUUACAACUTT against CACNG6,-0.0499
17,GAUAGGAUGUGACAAUGAATT against ING2,0.126
18,CUAGAGUAUUUUGAUCUAATT against FAT2,-0.286
19,AGUUUCAUUUCAAUAAGUATT against HOXD1,0.144
20,GGUGCGGCCCUAUUACUUUTT against RPUSD2,-0.215
21,GGACUAAACUACCUCCAAATT against KCNE3,-1.33 (active)
22,AGAGCUAUGCUUUAGGUCUTT against S100A2,-0.0951

row,Sequence,median seed-adjusted z-score
1,GCAUCCGAGAUGUGACUAATT against DIS3,0.266
2,CAUGUGCUAUCGAAAGUAUTT against TCEB1,1.08 (active)
3,CAACUGCAGCAGAUUCUAATT against MNAT1,-0.335
4,UGACCGAUGUCUUCCUUAUTT against RHOQ,-0.328
5,CAACUAGUGGAGAAGAUCATT against FAM63B,0.111
6,GACUCUCUACCAUGGAUUUTT against SLC25A42,-1.02 (active)
7,GCAUCGUGGGCAUAGCGUATT against PCSK6,0
8,GACUGGGUCUGGUAAAACATT against DHX15,1.36 (active)
9,AGAUCUACCCAGACCCGGATT against TRAF4,-1.16 (active)
10,GACUUGAGCUAAAUGGUCATT against SIAH1,1.5 (active)
11,CUCUUUAGCCGCUUCAUUATT against FMNL1,-0.3
12,GAAGGAUUAGAAACCGCAATT against RNF144,0.0938
13,GGACUCUCAUGAGUGCUGATT against ACP2,-0.00569
14,UAACCGAUUUGAUAUGAAUTT against ANKRA2,1.26 (active)
15,CUCAAUCCAUAGUAAGUAUTT against ZNF678,0.172
16,GAACUUUUGGGACCAAAUATT against NME5,0.393
17,GAAUUCACCAUUCAAGUAATT against SCYL3,0.665
18,GCUCCUUGCUACCAUAGUATT against CCBP2,-0.0896
19,GAAUAUGCAUUGCUAACCATT against SV2C,0.183
20,CGGGAUAAUUUUGACAAGATT against NXF2,-0.0513
